Screening data as filed in PubChem BioAssay.
A selection: hits, their analogues and other compounds. The true share with any hit is near 21%.
Cycloheximide cs – affects cycloheximide protein synthesis inhibition readout, counter-screen; cell reporter, cycloheximide protein synthesis inhibition counterscreen; max response, %; 12% of 300,000 active; in the data active means max response mostly above about 13%, no sharp cut-off; inactive means mostly below about 14%; further: read at 38.3 µM for the half of the compounds with a filed dose
Pf growth 96h – P. falciparum growth inhibition at 96 hours | P. falciparum luciferase reporter growth, 96 h | Potency, µM (doses to about 28.7 µM), hits mostly inhibitors | 6.9% of 320,000 active
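Erythrocytes infected with luciferase-expressing P. falciparum were dispensed at 2% hematocrit and 0.05% parasitemia (final), then incubated with compounds 96 hours at 37 C in 5% CO2. Luminescence after detection reagent addition reported growth.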
Shiga inhibitor – inhibitors of Shiga toxin in Vero cells. Vero cells, Shiga toxin protein synthesis inhibition reporter. inhibition, % at 38.7 µM. 9.2% of 290,000 active; in the data active means inhibition mostly above about 28%, no sharp cut-off; inactive means mostly below about 43%
Pf growth 48h – P. falciparum growth inhibition at 48 hours (one generation) | P. falciparum luciferase growth in erythrocytes, 48 h | Potency, µM (top dose mostly 28.7 µM), hits mostly inhibitors | 5.9% of 310,000 active | AID 504832
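Cell-based growth assay: transgenic P. falciparum expressing firefly luciferase, cultured in red cells within RPMI 1640 containing 0.5% w/v Albumax, 24 mM bicarbonate and gentamycin. A drop in luciferase activity indicates inhibition.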
AMA1 RON2 block – AMA1-RON2 (P. falciparum) interaction inhibition | 0.2% of 360,000 active | Potency, µM (doses to about 58.2 µM), usual class: inhibitors | AID 720542 | AlphaScreen AMA1-biotinylated RON2 peptide binding; further: nearly all actives have a fitted effect of over 45% in size
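AMA1 (3D7) with his tag at 25 nM final met compounds first, then biotinylated RON2 peptide at 25 nM; detection used donor plus acceptor beads, 10 µg/mL apiece, read by AlphaScreen after 30 min at room temperature.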
HCV inhibitor – inhibitors of hepatitis C virus infection; Huh7.5.1 HCVcc-Cre infection, luciferase reporter, 44 h; Potency, µM (series often up to 41.8 µM), actives largely listed as inhibitors; 3.4% of 340,000 active; AID 651820
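Whole-lifecycle infectious HCVcc-Cre system; cells 1,000/well, compound then virus (~0.5 moi) added 4 h after plating, 44 h culture. Luciferase read 15 sec following 15 min substrate incubation, room temp.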
Hits are given with their value; n = inactive; u = inconclusive; x = not tested or not shown; + = active, no number; [ ] = remark or other dose. Unless noted, the call rests on the fitted dose curve; in most records, active means well fitted curve in the direction sought with a large enough effect; inconclusive means small, poorly fitted or top-dose-only effect, or another doubt; inactive means no such curve, though single readings can be large; an effect the other way counts as inactive or inconclusive.

SMILES	Cycloheximide cs	Pf growth 96h	Shiga inhibitor	Pf growth 48h	AMA1 RON2 block	HCV inhibitor
Cc1ccc(S(=O)(=O)N2CCCCC2)cc1NC(=O)Cn1cnnn1	n	n	n	n	n	n
NC(=O)c1ccc(N2CCN(c3ccccc3O)CC2)c([N+](=O)[O-])c1	n	n	n	n	n	n
COC(=O)c1ccc(CSCC(=O)Nc2cc(OC)cc(OC)c2)o1	n	n	n	n	n	n
COc1ccc(S(=O)(=O)N(C)C)cc1NC(=O)CCCSc1ccccc1	n	u	n	u	n	n
c1ccc2c(c1)[nH]c1c(N3CCC4(CC3)OCCO4)ncnc12	n	u	n	x	n	7.1µM
Cc1cc(C)nc(N2CCCC(C(=O)Nc3nnc(C(C)(C)C)s3)C2)n1 (stereo not drawn)	n	n	n	n	n	u
COC(C(=O)Nc1ccnn1C1CCN(C(=O)c2cccc(F)c2)CC1)c1ccccc1 (stereo not drawn)	n	u	n	n	n	n
c1ccc2c(c1)OCCOCCOCCOCCOc1ccccc1OCCOCCOCCO2	n	12µM	n	n	n	u
O=C1NCCNC1(c1c[nH]c2ccccc12)C(F)(F)F (stereo not drawn)	n	1.04µM	n	x	n	n
Cc1nc2ccc(N)cc2s1	n	n	n	n	n	u
CCCSc1nc(=O)n2cc(C)ccc2n1	33.0	u	57.1	n	n	n
CSc1c(CC(=O)Nc2ccccc2)n(C)c2ccccc12	n	u	n	10µM	n	u
COc1cc(/C=C(\C#N)c2nc3ccccc3[nH]2)ccc1OC(=O)c1ccco1	48	n	43	n	n	u
CN(CCC#N)S(=O)(=O)c1cc2c3c(c1)CCN3C(=O)CC2	n	n	n	n	n	n
O=[N+]([O-])c1cccc(CON=Cc2ccccc2O)c1	x	x	x	x	n	x
Cc1ccc(OCCCn2cc(C#N)c3ccccc32)cc1	24	n	68	n	n	n
Cc1ccc(CN(C)C(=O)C2CCC(=O)N(CCc3ccccc3)C2)o1 (stereo not drawn)	20.3	u	31.4	n	n	n
O=C(CN1CCN(c2ccccn2)CC1)N1c2ccccc2Sc2ccc(C(F)(F)F)cc21	n	x	n	4.7µM	u	u
O=C(Nc1ccc(C(F)(F)F)cc1)C1CCN(S(=O)(=O)c2ccc(N3CCCC3=O)cc2)CC1	n	u	n	u	n	u
C[C@H]1CCC[C@H](O)CCCCCc2cc(O)cc(O)c2C(=O)O1	n	12µM	n	u	n	n
Cc1ccc2[nH]cc(CCNC(=O)c3ccco3)c2c1	n	n	n	n	n	n
O=C(/C=C\Nc1ccc(Br)cc1)c1cccnc1	57	n	76	n	n[11.6 µM]	n
CN(C)CCCN(C(=O)c1ccc2c(c1)CCCC2)c1nc2ccc(F)cc2s1	n	u	n	8.3µM	u	7.9µM
COc1ccc(C(CNC(=O)CN2C(=O)NC3(CCCC3)C2=O)N(C)C)cc1 (stereo not drawn)	25	n	n	n	n	n
C[C@H](CO)N1C[C@H](C)[C@@H](CN(C)S(=O)(=O)c2ccc(F)cc2)Oc2ccc(NC(=O)Nc3ccc(C(F)(F)F)cc3)cc2C1=O	x	x	x	x	n	32µM
SMILES	Cycloheximide cs	Pf growth 96h	Shiga inhibitor	Pf growth 48h	AMA1 RON2 block	HCV inhibitor
Cc1ccc(Nc2ccc(C(=O)N3CCCC3)cn2)c(C)c1	n	u	n	x	n	n
CCCCn1c(SC(C)C(N)=O)nc2cc(C(=O)OC)ccc2c1=O (stereo not drawn)	n	u	n	n	n	u
Cc1cc(-c2cc(C)c(N)cc2C)c(C)cc1N	x	x	x	x	n	n
Cc1cccc(-n2ncc3c2CCCC3NC(=O)CC(F)(F)F)c1C (stereo not drawn)	n	n	n	n	n	n
CCOC(=O)C1CCN(c2ncnc3c2cnn3-c2ccccc2)CC1	18	x	n	n	n	n
O=C(CN1C(=O)NC(Cc2c[nH]c3ccccc23)C1=O)Nc1cccc(S(=O)(=O)N2CCOCC2)c1 (stereo not drawn)	n	9.28µM	n	u	n	n
CCOC(=O)C(CC(=O)c1ccccc1)CC(=O)c1ccccc1	39.0	n	112.6	n	n	n
c1ccc(-c2cc3c(N4CCCC4)ncnc3s2)cc1	n	n	n	n	n	10µM
O=C(CSc1nnnn1C1CC2C=CC1C2)Nc1ccc(C(=O)O)cc1 (stereo not drawn)	x	u	x	n	n	n
Cc1ccc2nc(NC(=O)COC(=O)c3ccco3)sc2c1	34	n	86	n	n	n
O=C(NCc1ccc(Cl)s1)c1cc(COc2c(F)cccc2F)on1	n	u	n	n	n	n
CSCC[C@H](NC(=O)[C@@H]1CCCN1C(=O)CNC(=O)[C@H](CCCCN)NC(=O)[C@H](Cc1cnc[nH]1)NC(=O)[C@H](CO)NC(=O)[C@H](CC(C)C)NC(=O)[C@H](CCCN=C(N)N)NC(=O)[C@@H]1CCCN1C(=O)[C@H](CCCN=C(N)N)NC(=O)[C@@H]1CCC(=O)N1)C(=O)N1CCC[C@H]1C(=O)N[C@@H](Cc1ccccc1)C(=O)O	n	x	n	x	x	x
CCn1c(SCC(=O)N2CCOCC2)nnc1C(C)NC(=O)c1ccccc1 (stereo not drawn)	n	n	n	n	n	n
CCCN1CCc2c(sc(NC(=O)CCS(=O)(=O)c3ccccc3)c2C(=O)OC)C1	n	13.1µM	n	u	n	n
[O-]/C(=C(\C(=S)Nc1ccc(Cl)cc1)[n+]1ccccc1)c1ccc(OC(F)F)cc1	n	n	n	10µM	n	11µM
COc1ccccc1C(=O)NCC1(c2ccccc2)CCCC1	n	n	n	u	n	u
CS(=O)(=O)N1CCN(c2cnn(-c3ccccc3)c(=O)c2Cl)CC1	n	n	n	n	n	n
COc1ccc(CC(=O)N2CCN(c3ccccn3)CC2)cc1	n	x	n	n	n	n
FC(F)(F)c1cc(-c2ccc3c(c2)OCO3)nc(NCc2ccco2)n1	n	n	n	n	n	6.31µM
COC(=O)c1ccc(NC(=O)CSc2nncn2C)cc1	n	n	n	n	n	n
Cc1nc2cc(C(F)(F)F)ccc2n1C1CCN(Cc2nnnn2Cc2cccs2)CC1	n	n	n	9.28µM	n	n
O=C(NNC(=O)C12CC3CC(CC(C3)C1)C2)c1ccccn1	n	4.1µM	n	4.1µM	n	u
CN1CCN(Cc2cn[nH]c2-c2ccc(F)cc2F)[C@@H](c2ccccc2)C1	n	2.6µM	n	n	n	n
CC(NC(=O)C1=CC=CN2CCS(=O)(=O)N=C12)c1ccc(Cl)cc1Cl (stereo not drawn)	x	u	x	n	n	n
CCOc1cc(-n2cnnn2)c(OCC)cc1NC(=O)c1cnccn1	n	5.2µM	n	n	n	n
SMILES	Cycloheximide cs	Pf growth 96h	Shiga inhibitor	Pf growth 48h	AMA1 RON2 block	HCV inhibitor
Cc1ccc(NC(=O)CN(C)C(=O)/C=C/c2cccs2)cc1	9.6	u	n	n	n	n
O=C(COC(=O)C1COc2ccccc2O1)NC(=O)Nc1ccc2c(c1)OCCO2 (stereo not drawn)	15	n	n	n	n	n
O=S(=O)(c1ccc(F)cc1)n1ccc(-c2cccc(OCc3ccc(Cl)cc3Cl)c2)n1	n	0.147µM	n	u	n	n
CC[C@H](C)[C@H](NC(=O)c1ccc(Cl)cc1)C(=O)OCC(=O)c1c(N)n(C)c(=O)n(C)c1=O	x	x	x	x	n	u
COC(=O)C1=C(C)NC(=O)/C1=C\c1cc(C)n(-c2ccc(F)cc2)c1C	n	u	n	n	n	n
Cc1ccccc1/C=c1\s/c(=C\C(=O)C(C)(C)C)[nH]c1=O	24.1	u	n	x	n	11.2µM
